Screens: PubChem, several laboratories
Bim-Mcl-1: disrupts Bim peptide binding to human Mcl-1 | inhibition, % at 10 µM | 0.1% of 190,000 active | AID 1009 | Q07820 | Bead-based flow cytometry, Bim peptide-Mcl-1 binding; in the data active = inhibition above about 40%;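 note: 0% = no compound tracer wells and 100% = peptide blocker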
Target sequence (Q07820 whole entry, looked up): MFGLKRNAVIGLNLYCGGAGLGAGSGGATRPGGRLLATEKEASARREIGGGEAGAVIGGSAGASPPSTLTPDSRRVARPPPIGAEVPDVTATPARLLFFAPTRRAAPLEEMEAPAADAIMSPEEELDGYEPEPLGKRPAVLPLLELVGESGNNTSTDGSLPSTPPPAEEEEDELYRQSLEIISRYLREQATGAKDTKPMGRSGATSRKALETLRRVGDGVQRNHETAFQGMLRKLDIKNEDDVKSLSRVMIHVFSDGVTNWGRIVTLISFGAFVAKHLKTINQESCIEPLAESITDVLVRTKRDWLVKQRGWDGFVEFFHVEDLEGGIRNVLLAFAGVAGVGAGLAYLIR
Mcl1 Noxa PPI: disrupts binding of human Mcl-1 to Noxa peptide. 1.5% of 220,000 active. TR-FRET Mcl-1/Noxa peptide binding, 2 h. AID 1022. inhibition, % at 21.7 µM. Q07820;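 active = compounds that cut the protein-peptide binding signal by more than 50% relative to plate controls in a single-dose test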;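 note: His-tagged Mcl-1 with rhodamine Noxa BH3 peptide and terbium anti-His antibody; 0% = Mcl-1 plus Noxa peptide wells and 100% = peptide-only wells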
Mcl1 Bid PPI: disrupts binding of human Mcl-1 to Bid peptide | TR-FRET Mcl-1/Bid-Dy647 peptide binding, 1536-well | inhibition, % at 21.7 µM | 0.97% of 220,000 active | AID 1021;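 active = compounds that cut the binding signal by more than half at the single screening dose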;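 note: His-tagged Mcl-1 with europium anti-His antibody binding Bid BH3 peptide; 0% = Mcl-1 plus peptide wells and 100% = peptide-only wells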
MCL1-BIM inh: inhibitors of human MCL1 binding to BIM-BH3 peptide. GST-MCL1 / FITC-Bim-BH3 fluorescence polarization. 0.68% of 320,000 active. Q07820. inhibition, % at 10.9 µM;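 active = inhibition above the mean inhibition of all tested compounds plus 3 SD, set per campaign, cut at about 40% in these data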;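 note: 0% = DMSO wells and 100% = unlabeled Bim-BH3 peptide control; higher means more loss of mP so more displacement of Bim peptide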
* hit, by the source's call; · = no result given. This is a sample that favours compounds with a hit; in the whole collection about 2% have one here.

SMILES | Bim-Mcl-1 | Mcl1 Noxa PPI | Mcl1 Bid PPI | MCL1-BIM inh
COc1cc(CNCc2ccc(SC)cc2)cc(OC)c1 | -4.0 | 25.2 | 50.7* | 0.4
O=C(N=Nc1c(O)n(Cc2ccccc2)c2ccccc12)c1ccc(O)cc1 | -5.0 | -6.2 | 4.1 | 10.3
O=C(CN1CCN(c2ccc(O)cc2)CC1)Nc1cc(S(=O)(=O)N2CCCCC2)ccc1Cl | 1.0 | 69.3* | -60.2 | 22.4
Oc1ccc(-c2nc3ncccn3c2Nc2ccc3c(c2)OCO3)cc1 | 3.0 | 38.8 | -20.1 | 7.0
O=C(O)CN=CC1=C(O)CC(c2ccccc2)CC1=O (stereo unspecified) | · | · | · | 10.1
N#CC1=C(N)C(C#N)(C#N)C(c2ccncc2)C2CN(C(=O)OCc3ccccc3)CC=C12 (stereo unspecified) | -4.0 | 14.6 | -25.5 | 14.1
Cc1ccc(C)c(NS(=O)(=O)c2ccc(OCC(=O)N3CCCC3)cc2)c1 | -4.0 | 8.5 | -28.1 | 2.2
Cc1ccc(O)c(N=CC2=C(O)c3ccccc3C2=O)c1 | -1.0 | 63.4* | -39.4 | 43.2*
FC(F)(F)c1cccc(CN2CCN(c3ncccn3)CC2)c1 | · | · | · | -2.2
CCOC(=O)C1=C(CSc2nc(CC)c(C)cc2C#N)OC(N)=C(C#N)C1c1ccccc1 (stereo unspecified) | -1.0 | 3.3 | -2.2 | -3.8
CC(C)c1ccc(OCc2ccc(C(=O)O)o2)cc1 | · | 69.2* | -2.8 | -3.9
Cc1cccc(NC(=O)CN2C(=O)/C(=C3\SC(=S)N(CC4CCCO4)C3=O)c3ccccc32)c1 (stereo unspecified) | · | · | · | 3.5
S=C(Nc1ccc2nc(-c3ccccn3)c(-c3ccccn3)nc2c1)N1CCCCCC1 | 3.0 | -2.7 | -62.1 | 41.1*
Cn1c2c(c(=O)n(C)c1=O)C(NS(=O)(=O)c1ccc(Cl)cc1)(C(F)(F)F)C(=O)N2 (stereo unspecified) | 1.0 | 53.1* | -107.0 | 1.6
Cc1cc(C(=O)N2CCOCC2)n(-c2ccccc2)n1 | 0.0 | 19.5 | 51.5* | 14.9
COc1cccc(C(=O)N(c2ccc(C)cc2)C2C=CS(=O)(=O)C2)c1 (stereo unspecified) | 0.0 | 1.5 | 2.1 | -0.5
COc1ccc(Nc2ncc(C(=O)O)c3ccccc23)cc1 | 0.0 | 19.2 | -46.6 | 4.0
COc1ccc(CN2CCN(c3ccccn3)CC2)c(OC)c1 | 0.0 | 24.1 | 56.4* | 4.7
N#Cc1c(-c2ccncc2)c2c([nH]c1=S)CCCC2 | -6.0 | 39.0 | -77.3 | 0.8
C#CCOCCOCCOCCNc1nc(N2CCN(C(=O)[C@H](Cc3ccc(O)cc3)n3cc([C@@H](N)C(C)CC)nn3)CC2)nc(N2CCN(C(=O)[C@H](Cc3cc4ccccc4[nH]3)n3cc([C@@H](N)CC(C)C)nn3)CC2)n1 (stereo partly specified) | 0.0 | 36.6 | 40.9 | -9.0
COc1cccc(/C=N/Nc2ncnc3c2[nH]c2ccc(C)cc23)c1OC | · | 100.3* | 35.2 | 5.3
O=C(COC(=O)c1ccc(OC(F)F)cc1)NCCC1=CCCCC1 | · | · | · | -6.8
O=C(O)c1cc(-c2ccco2)nn1-c1ccc(Cl)cc1 | -2.0 | 80.8* | -12.9 | ·
CC1=Nc2cc(C(=O)NCC3CCCO3)ccc2Sc2ccc(Br)cc21 (stereo unspecified) | · | -0.7 | -6.8 | 4.1
Cc1cccc(NC(=S)N(C)C)c1C | · | 0.4 | -24.2 | 1.4
SMILES | Bim-Mcl-1 | Mcl1 Noxa PPI | Mcl1 Bid PPI | MCL1-BIM inh
C=CC(c1ccccc1)C(C(=O)c1ccccc1)N(C)C (stereo unspecified) | -1.0 | -9.5 | 82.2* | ·
COC(=O)CCC(=O)OC1(C)C(=O)C2=CN(C3CCCC3)C(c3ccc(OC)cc3)=CC2=C(Br)C1=O (stereo unspecified) | · | 16.7 | -73.5 | 28.8
O=C1N=C2N(CCN3CCCCC3)c3ccccc3N2/C1=C\c1ccc([N+](=O)[O-])o1 | 0.0 | 12.3 | 83.1* | ·
Cn1cc(S(=O)(=O)N2CCCC2)cc1C(=O)NCc1ccccc1Cl | · | · | · | -6.6
O=C(O)Cc1sc(Nc2ccc(Cl)cc2)nc1-c1cccs1 | -6.0 | 73.1* | -26.6 | ·
CCCCSCc1ccc(C(=O)O)o1 | 4.0 | 21.5 | 13.9 | -9.3
O=C(C[n+]1cccc2ccccc21)c1ccc(Br)cc1 | · | · | · | -1.1
NC(=O)c1ccsc1NC(=O)c1ccc2c(c1)CCCC2 | -1.0 | 10.0 | 0.0 | -4.4
CCc1nc(Nc2ccc(N3CCN(C(C)=O)CC3)cc2)c2oc3ccccc3c2n1 | 0.0 | 84.7* | 33.2 | 12.4
CC(C)NC(=O)c1onc(CSc2ccc(Cl)cc2)c1C(=O)NC(C)C | · | -16.9 | -0.2 | 4.5
CCOc1ccc(NC(=S)NN2C(C)CCCC2C)cc1 (stereo unspecified) | -8.0 | 25.2 | 57.1* | 32.2
O=C(CSc1ccc(-c2cccnc2)nn1)Nc1ccccc1C(F)(F)F | · | · | · | 6.1
Fc1cc2nc(-c3ccncc3)[nH]c2cc1F | 1.0 | -8.7 | 71.2* | 1.6
CCOc1cccc(NC(=O)C2CC(=O)N(C)C(=Nc3ccccc3)S2)c1 (stereo unspecified) | -2.0 | 7.6 | 7.8 | 0.2
Cc1cc(C)cc(OCC(=O)NNC(=O)c2cc(C)[nH]n2)c1 | 1.0 | 3.2 | -2.6 | 11.6
Cc1nc2ccc(NC(=O)c3cc([N+](=O)[O-])cc([N+](=O)[O-])c3Cl)cc2s1 | -13.0 | 96.3* | 21.8 | 10.0
CCCC1(C(=O)OCC)NC(c2cc(OC)c(OC)c(OC)c2)C2C(=O)N(CC)C(=O)C21 (stereo unspecified) | 81.0* | 7.8 | -19.4 | 2.8
CC1CCCCN1C(=O)CSc1nc(C2CC2)nc2ccccc12 (stereo unspecified) | · | · | · | -2.9
CCc1nnc(SCC(=O)N2CCc3ccccc32)n1CC | · | · | · | 2.4
COc1ccc(N2CCN(CC(=O)Nc3sccc3C#N)CC2)cc1 | -2.0 | 24.1 | -50.3 | 9.6
Cc1ccc2cc3c(N)c(C(=O)N4CCOCC4)sc3nc2c1 | -3.0 | 22.0 | -54.8 | 5.3
Cc1ccc(-c2nc3c(c(=O)[nH]c(=O)n3Cc3ccccc3)n2C)o1 | 0.0 | 97.0* | 38.0 | ·
Cc1c(/C=N/Nc2ccc(F)cc2)c(O)n(C)c(=O)c1C#N | 0.0 | 59.9* | -32.3 | 7.9
COc1ccc(NC(=O)c2ccccc2NS(C)(=O)=O)cc1OC | -6.0 | 8.0 | 50.9* | 3.4
CC(=O)NC1C(=O)N=C(SCC(=O)NC(C)c2ccccc2)NC1=O (stereo unspecified) | -1.0 | 25.2 | 55.5* | 3.1
SMILES | Bim-Mcl-1 | Mcl1 Noxa PPI | Mcl1 Bid PPI | MCL1-BIM inh
O=C(NCCc1ccc(F)cc1)C(=O)NCC1CCCN1S(=O)(=O)c1cccs1 (stereo unspecified) | · | · | · | -4.0
CC(/C=C1\SC(=S)N(CCCC(=O)Nc2ccc(C(=O)O)c(O)c2)C1=O)=C\c1ccccc1 | -4.0 | 111.2* | 94.0* | 8.2
Cc1ccc(/C=C/C2=Cc3c(sc(NC(=O)CSc4n[nH]c(N)n4)c3C#N)C(C)(C)C2)o1 | 8.0 | 96.9* | -30.0 | 60.7*
O=C(O)c1[nH]c2ccccc2c1C=NCc1ccccc1Cl | 0.0 | -5.3 | 88.7* | -0.3
N#C/C(C(=O)c1ccccc1)=C1/SC=C(N)N1c1ccccc1 | -3.0 | 55.2* | 15.4 | ·
O=C(O)C1CN(c2ncccc2[N+](=O)[O-])C1 | 1.0 | 6.9 | -12.6 | -2.3
O=c1[nH]c2ccccc2nc1C(F)(F)C(F)F | 0.0 | 12.2 | 63.0* | -7.0
Cc1ccc(/C=N/OC(=O)c2c(C)noc2-c2snnc2C)cc1 | · | 7.6 | 63.3* | 6.0
